The list is not random: actives were taken first. Their share in the collection is about 1.5%.
Coupling enz – qHTS Assay for Inhibitors of Fructose-1,6-bisphosphate Aldolase from Giardia Lamblia: Coupling assay counterscreen | coupling enzyme system counterscreen, AmpLite Red fluorescence | activity change, negative = inhibition, % at 58.2 µM, hits read low | hit rate 0.67% among 290,000; in the data active means activity change below about -30%
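Counterscreen of the coupled detection system alone, without aldolase: glyceraldehyde-3-phosphate coupling enzymes plus AmpLite Red readout. Compounds at 57.5 uM final, 10 min RT preincubation, 20 min RT reaction, fluorescence 525/598 nm.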
TrxR1 inh – qHTS Assay for Inhibitors of Mammalian Selenoprotein Thioredoxin Reductase 1 (TrxR1): qHTS; Potency, µM (top dose mostly 114 µM), for inactives: at the top dose activity change, negative = inhibition, hits mostly inhibitors; hit rate 1% among 390,000; recombinant rTrxR1, NADPH fluorescence consumption, selenite substrate; AID 588453, 2011; further: potency means the concentration at half of the fitted maximal effect; nearly all actives have a fitted effect of over 65% in size
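Rat TrxR1 (90 nM in the dispensed reagent) was pre-reduced with 400 uM NADPH for 5 min at room temperature, then incubated with compound for 15 min. After 400 uM selenite was added, NADPH fluorescence (Ex 340/Em 450 nm) was followed for 8 min.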
TrxR1 substrate – qHTS Assay for Substrates of Mammalian Selenoprotein Thioredoxin Reductase 1 (TrxR1): qHTS. purified TrxR1 substrate turnover, NADPH consumption readout. Potency, µM (highest dose often 114 µM), for inactives: top-dose activity change, negative = substrate turnover. hit rate 0.01% among 390,000. AID 588456, 2011; further: potency means the concentration at half of the fitted maximal effect; nearly all actives have a fitted effect of over 50% in size
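Rat TrxR1, dispensed at 90 nM, was prereduced with 400 uM NADPH (final) for 5 min at ~22 deg C, then incubated with compound 15 min before 400 uM selenite. A first-read NADPH fluorescence drop versus no-compound background flagged substrates.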
IDH1 R132H inh – qHTS for Inhibitors of mutant isocitrate dehydrogenase 1 (IDH1): qHTS. Isocitrate dehydrogenase [NADP] cytoplasmic (Homo sapiens), O75874. IDH1-R132H enzyme, NADPH consumption, diaphorase/resazurin fluorescence. Potency, µM (series often up to 76.6 µM), for the others: top-dose activity change, negative = inhibition, actives largely listed as inhibitors. hit rate 0.093% among 390,000. AID 602179, 2012; further: potency means the concentration at half of the fitted maximal effect; nearly all actives have a fitted effect of over 65% in size
Target sequence (O75874 whole entry R132H, stated change not applied): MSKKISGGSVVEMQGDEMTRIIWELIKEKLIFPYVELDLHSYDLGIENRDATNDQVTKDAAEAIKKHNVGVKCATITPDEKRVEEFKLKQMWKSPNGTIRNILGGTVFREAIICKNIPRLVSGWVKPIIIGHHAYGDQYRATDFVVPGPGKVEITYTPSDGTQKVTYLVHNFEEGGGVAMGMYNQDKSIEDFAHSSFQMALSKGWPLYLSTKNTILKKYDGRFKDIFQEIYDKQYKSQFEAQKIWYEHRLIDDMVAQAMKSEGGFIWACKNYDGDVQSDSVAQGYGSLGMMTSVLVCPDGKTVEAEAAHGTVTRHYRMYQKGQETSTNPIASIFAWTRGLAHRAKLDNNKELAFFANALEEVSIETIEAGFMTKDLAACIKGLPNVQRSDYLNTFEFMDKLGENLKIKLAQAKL
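IDH1-R132H (0.5 ug/mL) preincubated 30 min with compound, then NADPH (0.016 mM) and alpha-KG (2 mM) added; 80 min at RT, pH 7.5. Remaining NADPH coupled via diaphorase/resazurin to fluorescence (540/590 nm); concentration-response curves normalized to no-enzyme control.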
Eya2 inh – qHTS Assay for Inhibitors of the Phosphatase Activity of Eya2. Protein phosphatase EYA2 (Homo sapiens), O00167. hit rate 0.006% among 330,000. Potency, µM (highest dose often 76.9 µM), inactives show at the top dose activity, negative = inhibition, most hits filed as inhibitors. AID 488837, 2010. recombinant Eya2, OMFP fluorescence dephosphorylation (OMFP is methylfluorescein phosphate); further: potency means the concentration at half of the fitted maximal effect
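Eya2 (0.2 uM) preincubated 10 min at ambient with compound, then OMFP substrate added at 50 uM; 10 min reaction in 50 mM HEPES pH 7.5, 50 mM NaCl, 5 uM MgCl2, 0.05% BSA, 1 mM DTT. Fluorescence read at Ex 485/Em 525 nm.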
* hit, by the source's call; ? = inconclusive; nt = no result given; ! = not confirmed by another sample; [ ] = another dose, or the depositor's remark. Unless noted, the call rests on the fitted dose curve; in most records, active means well fitted curve in the direction sought with a large enough effect; inconclusive means small, poorly fitted or top-dose-only effect, or another doubt; inactive means no such curve, though single readings can be large; an effect the other way counts as inactive or inconclusive. On the % scale 0 is the no-effect control and ±100 the full control effect.

SMILES	Coupling enz	TrxR1 inh	TrxR1 substrate	IDH1 R132H inh	Eya2 inh
CS(=O)(=O)c1ccc(C(=O)OCC(=O)Nc2cccnc2Cl)cc1[N+](=O)[O-]	nt	2.5µM*	3%	17%	-23%
CCCCCCCCCC[n+]1ccc(/C=C/c2c(C)[nH]c3ccccc23)cc1	nt	?	2%	nt	nt
O=C(N/N=C\C=C\c1ccco1)c1cncc(Br)c1	-11	50µM*	-16%	-7%	17%
O=C(CCNc1ccc(Cl)cc1)c1cccs1	2	?	-5%	3%	0%
O=C1CN(C(=O)COC(=O)/C=C/c2ccco2)c2ccccc2N1	2	-23%	4%[57.1 µM]	-5%	2%
COc1ccc(NC(=S)Nc2cccc([N+](=O)[O-])c2)cc1	2	18µM*	-6%	10%	-7%
O=C(Cc1ccc(OCCCCc2ccccc2)cc1)NO	nt	12%	-1%	nt	nt
CCCCC1=CC2=CC(=O)C(C)(OC(=O)CC)C(=O)C2=CN1Cc1ccc2c(c1)OCO2 (centres undefined)	-1	21%[57.1 µM]	11%[57.1 µM]	-7%	-5%
COc1ccc(Cl)cc1NC(=S)NCCCN1CCCC1=O	1	-29%	2%	5%	5%
COc1cc2c(NC3CCN(C(C)C)CC3)nc(N3CCCN(C)CC3)nc2cc1OCCCN1CCCC1	nt	?	44%	nt	nt
CCN1CCN(C2=C(NS(=O)(=O)c3ccccc3)C(=O)c3ccccc3C2=O)CC1	nt	-3%	-3%	7%	7%
C[N+](C)(C)CCCCCC(=O)/C=N/O	0	17%	2%	0%	0%
Cc1ccccc1CS(=O)(=O)Cc1ccc(C(=O)NCc2ccco2)o1	3	79µM*	-5%	-2%	4%
Nc1ccccc1SC1CC(=O)N(c2ccc3c(c2)OCO3)C1=O (centres undefined)	-13	12%	2%	-8%	-4%
COC(=O)C1=C(C(=O)OC)[C@@H]2N(C)c3ccccc3[C@@]23C[C@@H](C(=O)OC)N(S(=O)(=O)c2ccc(C#N)cc2)C3=N1	1	nt	nt	nt	nt
CC(=O)c1cccc(OCC(=O)c2cc(C)n(-c3cc(C)on3)c2C)c1	-34*	2%	-2%	34%	-23%
COc1ccc(NC(=O)CSc2ccc(-c3ccco3)nn2)cc1OC	nt	35µM*	-2%	1%	-7%
COc1ccccc1OCC(=O)O	3	-3%	-7%	5%	-4%
CCN(CC)C(=O)N1CCN(/[N+]([O-])=N/Oc2ccc([N+](=O)[O-])cc2[N+](=O)[O-])CC1	nt	22µM*	-8%	nt	nt
CC(=O)N1/C(=C/c2ccc(N(C)C)cc2)C(=O)c2ccccc21	-3	40µM*	-5%	14%	-15%
O=C(NC1CCCCC1)C(c1ccco1)N(C(=O)c1csnn1)c1ccccc1 (centres undefined)	-3	6%	-7%	-4%	-12%
Cc1ccc(-c2cc(C(=O)Nc3cccnc3)c3ccccc3n2)o1	-1	8.9µM*	20%	4%	5%[15.4 µM]
C=CCn1c(SCC#N)nc2ccc(Cl)cc2c1=O	nt	8%	-7%	nt	nt
c1ccc2c(c1)ncc1cccn12	0	-5%	517%	3%	4%[15.4 µM]
Cc1ccc(NC(=O)c2cc(-c3ccc(C)o3)nc3ccccc23)cc1	-2	11µM*	11%	3%	17%
SMILES	Coupling enz	TrxR1 inh	TrxR1 substrate	IDH1 R132H inh	Eya2 inh
Cc1ccc(N2C(=O)C3C4C=CC(CNC(=S)N5CCN(c6cccc(C)c6)C(C)C5)(O4)C3C2=O)cc1 (centres undefined)	3	16µM*	6%	15%	2%
CC(C)NC(=O)COC(=O)c1ccccc1OCC(=O)Nc1ccc(Br)cc1	nt	18%	16%	nt	nt
O=c1[nH]nc(CNc2ccc(O)cc2)c2ccccc12	-49*	?	-10%	11%	7%
CCOc1ccc(C(=O)NC2CCCCCCC2)cc1	nt	16%[57.1 µM]	-15%[57.1 µM]	8%	nt
Clc1ccc2c(ccc[n+]2CCc2ccccc2)c1	nt	18%	7%[0.0914 µM]	nt	nt
COc1ccc(OC)c(NC(=O)c2c(NCc3ccc(C)o3)sc3c2CCCCC3)c1	nt	14µM*	3%[57.1 µM]	-10%	nt
CCCCn1cnc2c(Sc3c([N+](=O)[O-])ncn3C)nc(N)nc21	nt	2.8µM*	-6%	2%	nt
O=S(=O)(c1ccc(Br)cc1)N1CCN(c2nc(-c3cccs3)nc3ccccc23)CC1	nt	15%	7%	nt	nt
CCCCNc1ccc(/C=C2\C=Cc3ccccc32)cc1	nt	-13%	-7%	nt	nt
CC(S(=O)(=O)c1ccccc1)S(=O)(=O)c1ccccc1	nt	nt	nt	-1%	nt
COc1ccc(C(C)=O)cc1COC(=O)c1cc(=O)c2ccccc2o1	-4	13µM*	13%[0.0914 µM]	5%	5%
COc1ccc(N2CSC3=C(C#N)C(c4cc(OC)c(OC)cc4OC)CC(=O)N3C2)c(OC)c1 (centres undefined)	-48*	?	5%[57.1 µM]	22%	12%
N#Cc1ccc(Oc2cccc3cccnc23)c([N+](=O)[O-])c1	-37*	10%	9%	39%	-1%
COc1ccc(N2CSC3=C(C#N)C(c4ccc(OC)c(OC)c4)CC(=O)N3C2)c(OC)c1 (centres undefined)	-43*	?	-3%[57.1 µM]	19%	-13%
Cc1c(C#N)c(NC(=O)CCl)n(Cc2cccs2)c1C	3	3.5µM*	9%	-7%	4%
CCOc1ccccc1N1CSC2=C(C#N)C(c3c(OC)ccc4ccccc34)CC(=O)N2C1 (centres undefined)	-49*	?	2%[57.1 µM]	10%	27%
CCOC(=O)/C(C#N)=C/c1cc2ccccc2nc1N1CCOCC1	2	14%[57.1 µM]	12%[57.1 µM]	-2%	3%
O=C(O)c1ccccc1Nc1ccccc1C(=O)O	1	16%	5%	7%	-4%

High-throughput results deposited in PubChem BioAssay by National Center for Advancing Translational Sciences (NCATS).
